Hit rate of the full screen: of about 340,000 compounds, about 1,400 (0.41%) were called active. Inconclusive results (about 4%) are left out. This is one part of a sample in which actives are shown more often than they occur. Calls follow the shape of the full dose curve; cell line not stated here.
Test: qHTS for Antagonists of gsp, the Etiologic Mutation Responsible for Fibrous Dysplasia/McCune-Albright Syndrome: qHTS; also: nearly all actives have a fitted effect of over 65% in size
Details: gsp-mutant cells, cAMP HTRF, 30 min; series mostly up to 76.9 µM; activity change, negative = inhibition: at the top concentration
From the text: McCune-Albright syndrome (MAS) is a rare disease caused by somatic mutations in Gsgsp), a widely expressed protein central in signal transduction from G-coupled protein receptors (GPCRs). The disease symptoms are diverse, owing to the fact that the patients are mosaics with varying degrees of tissue involvement. Greater than 90% of the mutations in Gs in MAS occur at the R201 position and are equally divided between R201H and R201C. The R201 residue is central in the intrinsic GTPase activity of Gs and the H and C mutations lead to loss of, or impairment of, the GTPase activity. The intrinsic GTPase activity is necessary to terminate the interaction between Gs and adenylate cyclase, and to terminate the cAMP-mediated signaling of the given GPCR pathway. Thus, these activating mutations lead to ligand-independent activation of GPCR pathways. The tissue phenotype is determined by the role of Gs in the function of a given cell, and excess Gs/cAMP signaling in that cell. For example, pituitary somatotrophs overproduce growth hormone in a growth hormone releasing hormone-independent fashion, and gigantism/acromegaly ensues. Skeletal stem cells in the bone marrow behave as if they are under constant parathyroid hormone stimulation and fail to differentiate into osteoblasts and osteocytes, and proliferate as immature osteogenic cells and lead to the marrow fibrosis of fibrous dysplasia of bone. The goal of this project is to identify molecules with inhibitory activity at gsp mutations that will not only allow for in-depth study of the underlying molecular and cellular pathophysiology, but also serve as compounds from which drugs to treat FD/MAS can be developed NIH Chemical Genomics Center [NCGC] NIH Molecular Libraries Probe Centers Network [MLPCN] MLPCN Grant: IRP-FT-DE-2011-01 Assay Submitter (PI): Michael Collins, NIDCR
1.#Seed 2000 cells/well in 6 ul DMEM 10% FBS, 1% Pen/Strep, 0.5 mg/ml G418 2.#Incubate 16-24 hr at 37C, 5% CO2, 95% humidity 3.#Aspirate leaving 1 ul residual volume 4.#Dispense 5 ul/well DPBS + 1 mM CaCl2, 0.5 mM MgCl2, 0.05% BSA, 0.005% Tween 20 5.#Aspirate leaving 2 ul residual volume 6.#Dispense 23 nl/well compounds in DMSO 7.#Dispense 1 ul/well 300 uM Ro-20174 in DMEM 10% FBS 8.#Incubate 30 min at 37C, 5% CO2, 95% humidity 9.#Dispense 1.5 ul/well HTRF reagent: cAMP-d2 in lysis buffer 10.#Dispense 1.5 ul/well HTRF reagent: anti-cAMP antibody-K in lysis buffer 11.#Incubate 30 min at room temperature 12.#Detect HTRF signal using EnVision plate reader
% is scaled to controls: 0 for no effect and ±100 for the full control effect; potency is read from the fitted curve at half-maximal effect.

Activity change, negative = inhibition, inactive:
CCOC(=O)[C@H]1[C@H]2COc3ccc(Br)cc3[C@@H]2N2C(=O)CN(C)C(=O)[C@@]12C 0.52%
C=CCn1c(=O)n(C)c2c(=O)n(C)c(=O)n(C)c21 11%
COc1ccc(/C=C2\SC(=O)N(CCC(=O)NC3CCS(=O)(=O)C3)C2=O)cc1 (stereo not drawn) -10.6%
CC(=O)C12CC(C)=C(C)CC1CC1C3CCC4=CC(=O)CCC4(C)C3CCC12C (stereo not drawn) -11.6%
O=C(Nc1nncs1)c1cccc(S(=O)(=O)N2CCCCC2)c1 -3.16%
COC(=O)Cc1c(-c2[nH]c3ccccc3c2CC(=O)OC)[nH]c2ccccc12 -8.15%
O=c1[nH]n(-c2ccc([N+](=O)[O-])cc2)c(=O)c2ccccc12 -9.12%
COc1cccc(C(=O)OCC(=O)c2[nH]c(C)c(C(C)=O)c2C)c1 9.61%
Cc1ccc(C(=O)OCC(=O)N2CCCCCC2)cc1S(=O)(=O)N1CCOCC1 -6.68%
CCN1C[C@@H]2[C@@H]3C(=O)N(Cc4ccccc4)C(=O)[C@@H]3[C@](C)(C1=O)N2C(=O)c1ccc(C(C)(C)C)cc1 0.48%
CCCN(CC(=O)Nc1ccccc1C)C(=O)c1ccc(OCC(=O)N2CCOCC2)c(OCC)c1 -2.96%
S=c1[nH]nc(-c2ccncc2)n1/N=C/c1ccccc1Cl -8.88%
O=C(CCCN1C(=O)/C(=C/c2cccs2)SC1=S)Nc1ccc(O)cc1 -10.1%
OCC(O)C1OCOC(C(O)CO)C1O (stereo not drawn) -2.27%
O=C(O)C(CCc1ccccn1)c1ccccc1 (stereo not drawn) 1.38%
Cc1ccc(/C=C2/SC(=S)N(CCC(=O)NCCCN3CCOCC3)C2=O)cc1 3.12%
CCCc1cc(=O)n2[nH]c(C)c(-c3ccc(Cl)cc3)c2n1 -9.55%
C[C@H](O)[C@@H]1C(=O)N2CCc3ccc(N4CCOCC4)cc3[C@@H]2C[C@@H]1N(C)C(=O)C(C)(C)C 1.14%
COc1cccc(C(=O)Nc2nnc(S(=O)(=O)N3CCCCC3)s2)c1 -14.2%
NC(=O)C1(Nc2ccc([N+](=O)[O-])cc2)CCCC1 7.87%
CC(=O)N1CCCc2cc(S(=O)(=O)CCC(=O)N3CCN(c4ccccc4)CC3)ccc21 -3.38%
O=C(O)c1ccc(NS(=O)(=O)c2ccc3c(c2)C(=O)c2cc(S(=O)(=O)Nc4ccc(C(=O)O)cc4)ccc2-3)cc1 0.663%
Cc1cccc(NC(=O)CSc2nnc(-c3ccco3)o2)c1 16%
Cc1onc(-c2c(F)cccc2Cl)c1C(=O)Nc1cccc(S(=O)(=O)N2CCCCC2)c1 -15.9%
COC(C[C@@H](O)C[C@@H](O)[C@H](C)OCc1ccccc1)OC 7.67%
O=C(Cc1ccc(S(=O)(=O)N2CCOCC2)s1)Nc1ccc(Br)c(C(F)(F)F)c1 -38.2%
O=C(c1ccc(N2CCOCC2)c([N+](=O)[O-])c1)N1CCN(c2ccccc2F)CC1 -2.65%
CC(C)Cc1nnc(N)s1 5.9%
Cc1ccc(S(=O)(=O)N2CCC(C(=O)N3CCCCCCC3)CC2)cc1 -1.88%
CC/C(=C\c1ccc(Cl)cc1)c1ccncc1 0.582%
CN(C(=O)c1ccc(NC(=O)Cc2cccc(NC(=O)C3CCN(C(=O)c4ccccc4)CC3)c2)cc1)C1CC1 6.34%
COc1ccc(Cl)cc1C=CC=Nc1ccc(S(N)(=O)=O)cc1 0.98%
O=C(NCc1ccc2c(c1)OCO2)c1cc(F)c(F)cc1Cl -9.25%
O=C(NN=CC=Cc1ccccc1)C(O)C(O)C(=O)NN=CC=Cc1ccccc1 (stereo not drawn) 8.92%
CC(=O)NCC(=O)NC1CCCc2c1cnn2-c1ccccc1F (stereo not drawn) 2.94%
CS(=O)(=O)c1ccc2nc(NC(=O)C3C4C=CC(C4)C3C(=O)O)sc2c1 (stereo not drawn) -1.75%
Cc1nn(-c2ccccc2)c(C)c1NC(=O)CCl 1.85%
COc1cccc(C(=O)Nc2nc3ccc(S(C)(=O)=O)cc3s2)c1 1.97%
O=S1(=O)CSCS(=O)(=O)C1 13.5%
CC(=O)NCCC(=O)Nc1nc(-c2ccc3c(c2)OCCO3)cs1 1.23%
COc1ccc(C(CNC(=O)c2cc(S(=O)(=O)Nc3cccc(C)c3)ccc2C)N2CCCC2)cc1 (stereo not drawn) 1.7%
CC(C)[C@@H](C(=O)OCC(=O)c1ccc2c(c1)NC(=O)CO2)N1C(=O)c2ccccc2C1=O -7.63%
CCOC(=O)N(Cc1ccccc1)C1CC1 12.5%
O=C(OCCOc1ccccc1F)c1cc(S(=O)(=O)N2CCOCC2)ccc1F -15.2%
O=C(O)c1ccc(Cn2cnc3c(=S)nc[nH]c32)cc1 8.44%
Oc1cccc(C2c3[nH]c4ccccc4c3CCN2Cc2cnn(-c3ccccc3)c2)c1 (stereo not drawn) -2.03%
COc1cc(/C=N/NC(=O)c2ccc(N3CCCC3=O)cc2)ccc1O -3.68%
CC(=O)OCCC(C)C 9.48%
CCCCCCCCNS(=O)(=O)CCNC1CCCCC1 5.09%
O=C(NN=Cc1ccccc1O)NN=Cc1ccccc1O 1.63%
Cc1nc2ccc(NC(=O)c3cccc(S(=O)(=O)N4CCOCC4)c3)cc2s1 -11.8%
CCOC(=O)c1ccccc1OC(=O)Oc1ccccc1C(=O)OCC -13%
COc1ccc(-n2cnc3cc(NCc4ccco4)ccc32)cc1 -16%
CCn1c(=O)c(C(=O)NCc2ccc3c(c2)OCO3)c(O)c2ccccc21 -3.59%
COc1ccc2sc(-c3ccc(N(C)C)cc3)c(C#CCO)c2c1 -15.3%
C(#CCN1CCOCC1)CCCN1CCOCC1 8%
CCCCN(C(=O)c1cccc(N2C(=O)c3ccccc3C2=O)c1)c1c(N)n(CCCC)c(=O)[nH]c1=O 5.59%
COc1ccc(/C=C2\SC(=O)N(CCC(=O)NCCCn3ccnc3)C2=O)cc1 -8.39%
COc1cc2c(cc1OC)C(Cc1cc(OC)c(OC)cc1[N+](=O)[O-])=NCC2 3.48%
COc1ccc(/C=C2\SC(=S)N(CC(=O)NNC(=O)c3ccncc3)C2=O)cc1 -14.4%
COc1ccc(/C=C/C(=O)N2CCCC2)cc1OC -20.9%
CCC1([N+](=O)[O-])COC(c2ccc(C)cc2)OC1 (stereo not drawn) 8.71%
Cc1ccc(S(=O)(=O)c2cc3c(=O)n4cccc(C)c4nc3n(CCc3ccccc3)c2=N)cc1C 8.56%
COc1ccc(OC)c2sc(NC(=O)C3COc4ccccc4O3)nc12 (stereo not drawn) -9.81%
O=C(O)c1ccc(S(=O)(=O)c2ccccc2)s1 5.66%
Cc1nc(N)nc(Cl)c1CCC1OCCO1 9%
COc1ccc(/C=C2/CCCc3ccccc3C2=O)cc1 7.77%
Cc1c(NS(=O)(=O)c2cccc(C(=O)Nc3ccc(SC(F)F)cc3)c2)c(=O)n(-c2ccccc2)n1C -25.1%
COc1ccc(CCNC(=O)COc2cc(C)cc3oc(=O)c(C)c(C)c23)cc1OC 4.24%
O=C1/C(=C\c2ccc(O)cc2)CCC1CNc1ccc(Cl)cc1 (stereo not drawn) -3.99%
Cc1cccc(N=Nc2c(C)[nH]n(-c3ccccc3)c2=O)c1 -12.1%
COc1ccc(S(=O)(=O)N2C[C@H]3CON(C)[C@H]3C[C@H]2c2cccc(Br)c2)cc1 5.32%
CN(C(=O)c1cccc(NC(=O)Cc2ccc(NC(=O)C3CCCN(C(=O)C4CCCC4)C3)cc2)c1)C1CCC1 (stereo not drawn) -9.96%
O=C(CCCN1C(=O)/C(=C/c2ccccc2)SC1=S)Nc1ccc(O)cc1 -13.4%
CC(=O)Nc1ccc(NC(=O)CSc2nnc(C3CC3)n2-c2ccccc2)cc1 18.3%
Cc1ccc(OCCNC(=O)c2cccc(S(=O)(=O)N3CCN(Cc4ccccc4)CC3)c2)cc1 -9.83%
COc1ccc(OC)c(Cc2cnc3nc(N)nc(N)c3c2C)c1 -2.01%
Cn1c(=O)n(C)c2cc(/C=N/NC(=O)c3cccc(Br)c3)ccc21 -3.14%
CC(C)c1c(C(=O)N/N=C/c2ccc(-c3ccccc3)cc2)nnn1-c1nonc1N 0.139%
O=C(Nc1c(Br)cc2c(c1Br)Cc1cc([N+](=O)[O-])ccc1-2)C(Cl)Cl -9.46%
CCc1ccccc1NC(=O)c1ccc2snnc2c1 4.35%
Cc1ccc2c(O)c(Cc3ccccc3)c(=O)[nH]c2n1 4.19%
COc1ccc2sc(-c3ccc(N(C)C)cc3)c(-c3ccc4cc[nH]c4c3)c2c1 5.55%

Potency, active:
Fc1ccccc1/C=N/n1c(-c2cccnc2)n[nH]c1=S 28.2 µM
NS(=O)(=O)c1cccc(NC(=O)CSc2nc3ccccc3n2-c2ccccc2)c1 28.2 µM
Cc1sc2ncnc(N3CCC(C(=O)Nc4ccc(F)cc4Cl)CC3)c2c1C 39.8 µM
CC(=O)Nc1ccc(S(=O)(=O)N2CCN(CCCOc3cc(C)ccc3C)CC2)cc1 31.6 µM
COc1cccc(C2c3[nH]c4ccccc4c3CCN2Cc2cccc(C)n2)c1 (stereo not drawn) 39.8 µM
Cc1ccc(C)c(N2CCN(C(=O)CCCCCn3c(=S)[nH]c4ccc(N5CCOCC5)cc4c3=O)CC2)c1 28.2 µM
Cc1[nH]n(-c2cccc(Cl)c2)c(=O)c1-c1ccc(Cl)cc1 28.2 µM
Fc1ccc2[nH]c3c(N4CCSCC4)ncnc3c2c1 28.2 µM
CSc1nnc(NC(=O)c2nc(S(=O)(=O)Cc3ccc(C)cc3)ncc2Cl)s1 15.8 µM
COc1ccc(-c2oc3ncn(Cc4ccco4)c(=N)c3c2-c2ccc(OC)cc2)cc1 50.1 µM
O=C(Nc1nc(-c2ccc3c(c2)OCO3)cs1)c1ccncc1 39.8 µM
O=C(CSc1nnc(C2CC2)n1Cc1ccccc1)Nc1cccnc1Cl 7.94 µM
Cc1cc(NC(=O)COc2ccccc2C#N)no1 31.6 µM
CCOC(=O)N1CCN(C(=O)c2ccc(CN(c3ccc(C)c(C)c3)S(C)(=O)=O)cc2)CC1 22.4 µM
Cc1ccccc1OCC(=O)Nc1ccc(N2CCN(C(=O)C(C)C)CC2)c(Cl)c1 31.6 µM
Cc1ccc(-c2nn(-c3ccccc3)cc2/C=C2\SC(=S)N(CCCCCC(=O)O)C2=O)o1 15.8 µM
O=C(CCC(=O)N1CCN(S(=O)(=O)c2ccc(Cl)cc2)CC1)NCc1cccc(C(F)(F)F)c1 35.5 µM
COc1ccc(-c2sc3ccc(OC)cc3c2C#Cc2ccccn2)cc1 28.2 µM
COc1ccc(C(=O)OCC(=O)c2ccc(C)c(S(=O)(=O)N3CCOCC3)c2)cc1OC 28.2 µM
CC(=O)N(C1=C(Cl)C(=O)c2ccccc2C1=O)c1ccc(C(=O)O)cc1 50.1 µM

From PubChem BioAssay AID624288 (National Center for Advancing Translational Sciences (NCATS), 2012)
